Data as given in PubChem BioAssay (NCI).
Compounds without any hit were thinned out: in the full panel of roughly 83,000, 20% have a hit.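 Each cell line was grown in a 96-well plate and treated with one concentration of compound for 48 hours. Values below 10 were considered active.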 Values without a mark were called inactive. Calls of active or inactive are those of the source.

Legend:
Experiment in all cases: NCI-60 one-dose screen, 48 h (100 = growth as untreated, 0 = no growth, -100 = all killed)
Conditions in all cases: 10 µM unless noted
HCT-15 colon = tested on: HCT-15 colon
HT29 colon = tested on: HT29 colon
SNB-75 CNS = tested on: SNB-75 CNS
SNB-19 CNS = tested on: SNB-19 CNS
U251 CNS = tested on: U251 CNS
PC-3 prostate = tested on: PC-3 prostate
SK-MEL-5 melanoma = tested on: SK-MEL-5 melanoma
UACC-62 melanoma = tested on: UACC-62 melanoma
LOX IMVI melanoma = tested on: LOX IMVI melanoma
SK-MEL-28 melanoma = tested on: SK-MEL-28 melanoma

| Structure (SMILES) | growth (HCT-15 colon) | growth (HT29 colon) | growth (SNB-75 CNS) | growth (SNB-19 CNS) | growth (U251 CNS) | growth (PC-3 prostate) | growth (SK-MEL-5 melanoma) | growth (UACC-62 melanoma) | growth (LOX IMVI melanoma) | growth (SK-MEL-28 melanoma) |
| --- | --- | --- | --- | --- | --- | --- | --- | --- | --- | --- |
| Cc1nc(S(=O)(=O)c2ccccc2)c(S(=O)(=O)Cc2ccc([N+](=O)[O-])cc2)o1 | 82.5% | 91.2% | 72.9% | 92.5% | 98.8% | 87.9% | 95.9% | 79.8% | 89.6% | 103% |
| COc1cc(C(=O)N/N=C/c2cc3cc(OCc4ccccc4)ccc3nc2OC)cc(OC)c1OC | 80.3% | 82.9% | 77.7% | 90.3% | 84.8% | 68.1% | 63.7% | 84.3% | 81.9% | 100% |
| Oc1ccc(C#CCOc2ccccc2)cc1CNCCN(Cc1ccccn1)Cc1ccccn1 | 4.51% (active) | 25.5% | 25.6% | 20.7% | 7.44% (active) | 27.7% | 1.89% (active) | 9.83% (active) | 3.51% (active) | 32.9% |
| NCCOc1ncccc1/C=C1\C2C=CC=CC2C2C=CC(F)=CC12 (stereo not given) | 7.3% (active) | 14.4% | 40.3% | 16% | 10.8% | 33.9% | 21.7% | 31.5% | -22.5% (active) | 64.3% |
| Cc1ccc(C2CC(c3ccc(Nc4ccnc5cc(Cl)ccc45)cc3)=NN2C=O)cc1 (stereo not given) | 18.6% | 41.8% | 76.3% | 74.4% | 58.6% | 57.4% | 10.4% | 36.9% | 34% | 51.7% |
| c1ccc2c(-c3nc(-c4c[nH]c5ccncc45)cs3)c[nH]c2c1 | 6% (active) | 2.05% (active) | 57.6% | 86.5% | -14.9% (active) | 46.7% | 51.1% | 87.1% | -76% (active) | -89.8% (active) |
| O=C(Cc1ccc(F)c(Cl)c1)Nc1cc(C2(C(F)(F)F)CC2)nn1CC1CCCCC1 | 5.75% (active) | 8.71% (active) | -8.19% (active) | 14.7% | 1.68% (active) | 0.348% (active) | -74.5% (active) | 0.508% (active) | 11.6% | 19.7% |
| COc1ccc(S(=O)(=O)n2cc(C3OC(c4cc(OC)c(OC)c(OC)c4)=NN3C(C)=O)c3ccccc32)cc1OC (stereo not given) | 81.8% | 110% | 86% | 85.7% | 97.7% | 80.3% | 76.4% | 72.8% | 78.4% | 110% |
| CCc1ccc(Oc2c(-c3ccc(OCc4ccc(Cl)cc4)cc3O)nn(C)c2C(F)(F)F)cc1 | 4.91% (active) | -11.1% (active) | -0.904% (active) | 18.2% | 1.22% (active) | -6.54% (active) | -76.4% (active) | -2.19% (active) | -24.6% (active) | 20.1% |
| CCc1ccc(Oc2c(-c3ccc(OCc4ccc(Cl)cc4)cc3O)n[nH]c2C(F)(F)F)cc1 | 12.8% | 86.1% | 36.6% | 25.4% | 9.9% (active) | 13.9% | -14% (active) | 17.9% | 7.09% (active) | 22.9% |
| N#Cc1c(-c2ccc(Cl)cc2)nc2c(c(-c3ccccc3)nn2-c2ccccc2)c1-c1ccc(O)cc1 | 27.2% | 91.8% | 42.6% | 65% | 34% | 12% | 56.3% | 53.6% | 26.5% | 56.4% |
| CSc1nc2ccc(C)cc2cc1/C=N/O | 86.7% | 93.1% | 59.2% | 95.7% | 78.6% | 79% | 90% | 77% | 91.9% | 101% |
| O=C1c2cccc3cccc(c23)C(=O)N1Nc1nc(N2CCOCC2)nc(N2CCN(c3ccccc3)CC2)n1 | 33.7% | 24.3% | 21.4% | 45.6% | 59.3% | 43.4% | 4.98% (active) | 32.2% | 39.2% | 52.5% |
| CN1CCN(CC(=O)N2c3cccc4cccc(c34)N(C(=O)CN3CCN(C)CC3)C2c2cn(-c3ccccc3)nc2-c2cccc([N+](=O)[O-])c2)CC1 | -13.6% (active) | -33.5% (active) | 65% | 24.9% | -64.4% (active) | 22.6% | -97.8% (active) | -83.6% (active) | -93.8% (active) | -89.5% (active) |
| O=C1NC(=O)C(Cn2cnc3ccccc32)N1 (stereo not given) | 101% | 105% | 85.7% | 95.5% | 101% | 95% | 101% | 98.5% | 97.8% | 104% |
| Cc1nc2ccccc2n1-c1ncnc2c1CC(C)c1ccccc1N2C (stereo not given) | 75.4% | 59.5% | 70.3% | 86% | 78.8% | 67.2% | 91.3% | 71.2% | 82.7% | 91.7% |
| COc1ccc2nc(NCCCNCCO)c3sc4ccc(F)cc4c(=O)c3c2c1 | -47.9% (active) | -43.7% (active) | 54.1% | 61.5% | -33.2% (active) | 38.9% | 85% | 65.7% | -97% (active) | 68.9% |
| N#C/C(=C\c1cccc2cnccc12)n1nnc2cccc(F)c21 | 10.2% | 27.5% | -5.04% (active) | 80.7% | 78.9% | 48.7% | 58.7% | 36.5% | 14.9% | 37.1% |
| Cc1ccc(NC2=C(Cl)C(=O)c3nc(C)ccc3C2=O)cc1 | -77.1% (active) | 82.4% | -41.9% (active) | 47.3% | 41.3% | 29.9% | -90.8% (active) | -70.4% (active) | -78.2% (active) | -79% (active) |
| COc1cccc(-c2nc(-c3ccc(NS(=O)(=O)c4ccccc4)cc3)[nH]c2-c2ccnc(Br)c2)c1 | 3.93% (active) | 32.8% | 15% | 39.8% | 35.4% | 15.1% | 41.7% | 14.8% | 4.69% (active) | 25.6% |
| CCOC(=O)c1nc(Nc2ccc(C(C)=O)cc2)sc1C | 96.8% | 97.5% | 89.7% | 95.9% | 101% | 99.5% | 100% | 95.1% | 99.9% | 102% |
| C[C@]12CC[C@@H]3c4cc(OC(F)F)c(OS(N)(=O)=O)cc4CC[C@H]3[C@@H]1CC[C@@H]2OS(N)(=O)=O | 20.1% | 106% | -3.22% (active) | 53.6% | 33.1% | 52.2% | 27% | 54.1% | 32.8% | 50% |
| Cc1ccc(S(=O)(=O)Oc2ccc(NC(=O)c3ccc(Cl)cc3)cc2)cc1 | 88.8% | 94.9% | 98.7% | 94.2% | 97.1% | 93.2% | 99.9% | 95.8% | 95.1% | 108% |
| CCC(C)(c1cc(C(C)(C)C)c(O)c(C(C)(C)C)c1)c1cc(C(C)(C)C)c(O)c(C(C)(C)C)c1 | 105% | 96.3% | 83.4% | 104% | 98.6% | 101% | 100% | 91.8% | 103% | 106% |
| C=C1C(=O)O[C@H]2[C@H]1CC/C(COC(=O)CSCC(=O)OC/C1=C/CC[C@@]3(C)O[C@H]3[C@H]3OC(=O)C(=C)[C@@H]3CC1)=C\CC[C@@]1(C)O[C@@H]21 | 5.12% (active) | -26% (active) | 81.8% | 69.1% | 34.3% | 46.9% | 63.2% | 42.4% | -25.2% (active) | -3.76% (active) |
| CCN1C(=O)N(CC)C2Nn3c(s/c(=C4\C(=O)Nc5ccccc54)c3=O)=NC21 (stereo not given) | 35.9% | 81.2% | 19.3% | 55.8% | 42.8% | 30.3% | 41.6% | 46.6% | 56.9% | 60% |
